Assays:
Assay in all cases: DAPPL (digital affinity profiling via proximity ligation, sequencing); 10 mM Tris-HCl pH 7.5, 50 mM NaCl, 1 mM DTT, 4% glycerol, room temperature, 30 min; GST-TFs on glutathione beads, 16-mer random dsDNA library, 0.1% formaldehyde crosslink after washing; high values mean tight binding
FLI1 = target: T1, FLI1 (Homo sapiens, UniProt Q01543 1-452); conditions: protein: recombinant; tags: N-terminal GST; dsDNA, one strand shown
T1 sequence: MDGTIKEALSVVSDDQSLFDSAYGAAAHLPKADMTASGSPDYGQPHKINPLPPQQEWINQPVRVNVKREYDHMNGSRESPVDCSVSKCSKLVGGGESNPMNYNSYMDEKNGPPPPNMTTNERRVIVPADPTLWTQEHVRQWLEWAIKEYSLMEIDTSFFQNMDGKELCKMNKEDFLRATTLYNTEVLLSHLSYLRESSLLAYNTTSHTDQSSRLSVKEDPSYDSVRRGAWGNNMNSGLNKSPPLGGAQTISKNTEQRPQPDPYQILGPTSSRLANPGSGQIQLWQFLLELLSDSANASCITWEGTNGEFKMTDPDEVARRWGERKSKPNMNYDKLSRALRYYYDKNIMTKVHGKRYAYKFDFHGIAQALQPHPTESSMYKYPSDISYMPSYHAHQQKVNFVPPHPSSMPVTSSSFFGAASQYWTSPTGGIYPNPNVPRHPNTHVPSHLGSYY
Method in brief: (§1)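 Human transcription factors were made in yeast as GST fusions, captured on glutathione beads and barcoded with DNA. With a tag-only sample included, the pool was incubated with 200 nmole of a random double-stranded 16-mer DNA library in Tris/NaCl/DTT/glycerol buffer at room temperature for 30 min, then crosslinked with 0.1% formaldehyde after washing, ligated by proximity, amplified and sequenced. For binding signal, each hexamer's read frequency for a factor is divided by its frequency for the tag-only sample.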

ELK1 = target: T2, ELK1 (Homo sapiens, UniProt P19419 1-428); conditions: protein: recombinant; tags: N-terminal GST; dsDNA, one strand shown
T2 sequence: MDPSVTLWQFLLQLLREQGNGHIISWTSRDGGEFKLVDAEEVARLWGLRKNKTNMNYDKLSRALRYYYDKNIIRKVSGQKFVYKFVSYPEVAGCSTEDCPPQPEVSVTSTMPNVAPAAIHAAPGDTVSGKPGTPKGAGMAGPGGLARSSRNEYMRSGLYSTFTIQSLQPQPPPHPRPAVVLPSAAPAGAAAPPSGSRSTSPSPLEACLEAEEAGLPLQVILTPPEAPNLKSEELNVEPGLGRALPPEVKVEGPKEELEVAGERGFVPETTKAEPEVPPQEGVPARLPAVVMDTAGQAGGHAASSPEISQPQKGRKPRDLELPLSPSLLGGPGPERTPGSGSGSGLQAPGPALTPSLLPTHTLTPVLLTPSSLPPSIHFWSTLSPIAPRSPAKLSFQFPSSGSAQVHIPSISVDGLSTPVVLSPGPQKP
Method in brief: as §1

GABPA = target: T3, GABPA (Homo sapiens, UniProt Q06546 1-454); conditions: protein: recombinant; tags: N-terminal GST; dsDNA, one strand shown
T3 sequence: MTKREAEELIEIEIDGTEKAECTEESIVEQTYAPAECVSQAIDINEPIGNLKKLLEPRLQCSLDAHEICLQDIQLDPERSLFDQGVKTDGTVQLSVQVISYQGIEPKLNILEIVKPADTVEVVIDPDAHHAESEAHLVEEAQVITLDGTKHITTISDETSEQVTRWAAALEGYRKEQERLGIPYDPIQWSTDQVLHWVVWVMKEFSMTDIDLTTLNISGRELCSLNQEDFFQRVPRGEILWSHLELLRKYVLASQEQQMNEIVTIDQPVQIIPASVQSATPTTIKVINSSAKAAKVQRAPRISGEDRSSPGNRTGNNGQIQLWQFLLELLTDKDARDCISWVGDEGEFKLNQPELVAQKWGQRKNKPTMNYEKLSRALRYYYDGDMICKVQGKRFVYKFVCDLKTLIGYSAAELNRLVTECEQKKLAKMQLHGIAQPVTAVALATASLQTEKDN
Method in brief: as §1

ERG = target: T4, ERG (Homo sapiens, UniProt P11308 1-479); conditions: protein: recombinant; tags: N-terminal GST; dsDNA, one strand shown
T4 sequence: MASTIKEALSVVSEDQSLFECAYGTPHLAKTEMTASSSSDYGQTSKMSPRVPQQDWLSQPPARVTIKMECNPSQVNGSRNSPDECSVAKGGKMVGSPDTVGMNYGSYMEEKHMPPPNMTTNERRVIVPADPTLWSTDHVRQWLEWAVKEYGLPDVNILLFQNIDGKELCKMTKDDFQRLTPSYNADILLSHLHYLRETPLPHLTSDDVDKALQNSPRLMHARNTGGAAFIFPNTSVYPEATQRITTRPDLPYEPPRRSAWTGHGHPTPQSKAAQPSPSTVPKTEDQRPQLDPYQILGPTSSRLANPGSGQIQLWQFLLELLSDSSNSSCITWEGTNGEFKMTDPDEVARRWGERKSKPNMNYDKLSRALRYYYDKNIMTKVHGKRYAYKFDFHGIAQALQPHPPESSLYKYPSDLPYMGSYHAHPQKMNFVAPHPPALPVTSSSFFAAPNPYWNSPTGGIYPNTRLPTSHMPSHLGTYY
Method in brief: as §1

ELF1 = ELF1 (Homo sapiens, UniProt P32519 1-619); conditions: protein: recombinant; tags: N-terminal GST; dsDNA, one strand shown
Sequence of ELF1 (P32519 whole entry): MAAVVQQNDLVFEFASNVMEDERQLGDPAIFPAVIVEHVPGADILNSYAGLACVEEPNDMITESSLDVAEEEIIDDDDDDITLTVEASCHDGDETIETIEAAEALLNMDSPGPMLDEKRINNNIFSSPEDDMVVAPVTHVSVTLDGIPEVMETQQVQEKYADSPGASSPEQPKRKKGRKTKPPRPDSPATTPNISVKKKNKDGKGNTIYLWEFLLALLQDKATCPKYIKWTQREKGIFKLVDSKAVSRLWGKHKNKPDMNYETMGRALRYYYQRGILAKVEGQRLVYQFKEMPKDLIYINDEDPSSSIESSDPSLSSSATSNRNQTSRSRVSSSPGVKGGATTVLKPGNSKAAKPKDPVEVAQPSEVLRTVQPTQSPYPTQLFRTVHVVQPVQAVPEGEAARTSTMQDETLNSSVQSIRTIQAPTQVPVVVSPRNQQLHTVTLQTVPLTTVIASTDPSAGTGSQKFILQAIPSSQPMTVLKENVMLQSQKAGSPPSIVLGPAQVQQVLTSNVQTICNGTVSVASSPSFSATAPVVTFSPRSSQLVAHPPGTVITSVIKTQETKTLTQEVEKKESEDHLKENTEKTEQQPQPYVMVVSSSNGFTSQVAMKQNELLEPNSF
Method in brief: as §1

EHF = target: T5, EHF (Homo sapiens, UniProt Q9NZC4 1-300); conditions: protein: recombinant; tags: N-terminal GST; dsDNA, one strand shown
T5 sequence: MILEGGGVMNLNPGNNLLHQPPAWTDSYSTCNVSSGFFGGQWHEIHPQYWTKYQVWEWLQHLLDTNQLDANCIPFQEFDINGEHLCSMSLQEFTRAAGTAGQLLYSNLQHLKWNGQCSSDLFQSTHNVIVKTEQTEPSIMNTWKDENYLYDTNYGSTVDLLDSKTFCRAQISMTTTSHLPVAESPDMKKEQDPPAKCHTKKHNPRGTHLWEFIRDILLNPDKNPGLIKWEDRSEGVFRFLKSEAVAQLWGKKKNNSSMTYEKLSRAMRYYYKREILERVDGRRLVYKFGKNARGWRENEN
Method in brief: as §1

SPI1 = SPI1 (Homo sapiens, UniProt P17947 1-270); conditions: protein: recombinant; tags: N-terminal GST; dsDNA, one strand shown
Method in brief: as §1

SPIB = SPIB (Homo sapiens, UniProt Q01892 1-262); conditions: protein: recombinant; tags: N-terminal GST; dsDNA, one strand shown
Sequence of SPIB (Q01892 whole entry): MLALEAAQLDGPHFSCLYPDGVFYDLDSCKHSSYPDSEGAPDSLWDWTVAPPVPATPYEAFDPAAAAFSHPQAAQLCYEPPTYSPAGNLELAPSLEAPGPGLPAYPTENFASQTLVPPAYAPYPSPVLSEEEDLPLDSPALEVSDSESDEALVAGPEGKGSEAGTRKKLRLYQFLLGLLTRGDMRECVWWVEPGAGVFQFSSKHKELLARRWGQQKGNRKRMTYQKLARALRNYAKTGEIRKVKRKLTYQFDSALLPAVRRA
Method in brief: as §1

ELK3 = target: T6, ELK3 (Homo sapiens, UniProt P41970 1-407); conditions: protein: recombinant; tags: N-terminal GST; dsDNA, one strand shown
T6 sequence: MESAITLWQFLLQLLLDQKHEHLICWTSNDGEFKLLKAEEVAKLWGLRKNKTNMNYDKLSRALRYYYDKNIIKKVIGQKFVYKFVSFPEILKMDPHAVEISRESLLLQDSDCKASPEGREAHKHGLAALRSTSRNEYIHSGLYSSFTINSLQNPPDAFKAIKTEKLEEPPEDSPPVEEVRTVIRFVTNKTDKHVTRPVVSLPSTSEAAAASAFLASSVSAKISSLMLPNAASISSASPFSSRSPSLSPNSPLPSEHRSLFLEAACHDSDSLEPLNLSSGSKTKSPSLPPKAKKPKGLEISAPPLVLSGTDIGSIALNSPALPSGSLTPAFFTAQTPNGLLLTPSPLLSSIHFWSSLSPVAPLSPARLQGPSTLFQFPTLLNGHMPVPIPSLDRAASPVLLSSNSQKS
Method in brief: as §1

FEV = target: T7, FEV (Homo sapiens, UniProt Q99581 1-238); conditions: protein: recombinant; tags: N-terminal GST; dsDNA, one strand shown
T7 sequence: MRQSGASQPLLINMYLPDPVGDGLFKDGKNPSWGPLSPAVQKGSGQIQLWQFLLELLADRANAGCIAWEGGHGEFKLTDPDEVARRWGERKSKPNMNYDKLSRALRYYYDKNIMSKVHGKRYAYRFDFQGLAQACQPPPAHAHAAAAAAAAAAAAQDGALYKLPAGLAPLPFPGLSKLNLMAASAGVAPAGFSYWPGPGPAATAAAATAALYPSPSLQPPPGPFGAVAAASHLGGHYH
Method in brief: as §1

ETV5 = ETV5 (Homo sapiens, UniProt P41161 1-510); conditions: protein: recombinant; tags: N-terminal GST; dsDNA, one strand shown
Sequence of ETV5 (P41161 whole entry): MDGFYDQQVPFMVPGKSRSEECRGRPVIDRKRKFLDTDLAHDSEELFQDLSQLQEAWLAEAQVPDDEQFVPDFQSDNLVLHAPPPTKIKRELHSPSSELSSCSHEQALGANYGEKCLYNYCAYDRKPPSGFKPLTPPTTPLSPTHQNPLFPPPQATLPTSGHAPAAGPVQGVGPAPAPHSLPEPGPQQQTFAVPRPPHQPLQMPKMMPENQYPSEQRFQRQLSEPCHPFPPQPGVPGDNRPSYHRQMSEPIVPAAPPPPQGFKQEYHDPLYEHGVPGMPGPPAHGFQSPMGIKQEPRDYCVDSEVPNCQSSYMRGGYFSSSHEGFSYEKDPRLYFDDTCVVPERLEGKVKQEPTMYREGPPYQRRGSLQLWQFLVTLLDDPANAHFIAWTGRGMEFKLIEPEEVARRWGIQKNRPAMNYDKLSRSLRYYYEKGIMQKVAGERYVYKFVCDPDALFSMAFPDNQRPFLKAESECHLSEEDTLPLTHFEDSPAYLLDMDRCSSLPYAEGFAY
Method in brief: as §1

HSF1 = HSF1 (Homo sapiens, UniProt Q00613 1-529); conditions: protein: recombinant; tags: N-terminal GST; chain copies: 3; dsDNA, one strand shown
Sequence of HSF1 (Q00613 whole entry): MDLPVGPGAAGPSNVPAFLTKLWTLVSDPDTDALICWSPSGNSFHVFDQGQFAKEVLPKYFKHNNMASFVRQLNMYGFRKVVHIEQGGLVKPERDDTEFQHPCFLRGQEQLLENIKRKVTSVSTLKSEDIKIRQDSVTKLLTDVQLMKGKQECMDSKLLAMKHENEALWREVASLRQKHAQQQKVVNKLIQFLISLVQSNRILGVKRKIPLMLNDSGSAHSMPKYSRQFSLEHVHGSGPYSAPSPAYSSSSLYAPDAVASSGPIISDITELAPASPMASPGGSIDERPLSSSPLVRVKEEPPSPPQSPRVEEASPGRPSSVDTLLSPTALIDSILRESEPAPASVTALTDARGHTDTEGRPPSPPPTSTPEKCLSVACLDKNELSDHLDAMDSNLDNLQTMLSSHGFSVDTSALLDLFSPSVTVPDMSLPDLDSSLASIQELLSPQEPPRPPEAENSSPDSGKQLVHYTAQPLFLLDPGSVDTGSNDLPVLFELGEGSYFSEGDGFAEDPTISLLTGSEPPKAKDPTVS
Method in brief: as §1

SPIC = target: T8, SPIC (Homo sapiens, UniProt Q8N5J4 1-248); conditions: protein: recombinant; tags: N-terminal GST; dsDNA, one strand shown
T8 sequence: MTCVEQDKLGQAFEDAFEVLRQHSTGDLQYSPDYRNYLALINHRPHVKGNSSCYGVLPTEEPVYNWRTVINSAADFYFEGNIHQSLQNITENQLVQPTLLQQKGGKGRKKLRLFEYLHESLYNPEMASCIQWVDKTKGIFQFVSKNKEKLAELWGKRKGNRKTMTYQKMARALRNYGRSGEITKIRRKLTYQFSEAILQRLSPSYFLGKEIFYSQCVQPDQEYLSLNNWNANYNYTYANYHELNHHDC
Method in brief: as §1

ELF4 = ELF4 (Homo sapiens, UniProt Q99607 1-663); conditions: protein: recombinant; tags: N-terminal GST; dsDNA, one strand shown
Sequence of ELF4 (Q99607 whole entry): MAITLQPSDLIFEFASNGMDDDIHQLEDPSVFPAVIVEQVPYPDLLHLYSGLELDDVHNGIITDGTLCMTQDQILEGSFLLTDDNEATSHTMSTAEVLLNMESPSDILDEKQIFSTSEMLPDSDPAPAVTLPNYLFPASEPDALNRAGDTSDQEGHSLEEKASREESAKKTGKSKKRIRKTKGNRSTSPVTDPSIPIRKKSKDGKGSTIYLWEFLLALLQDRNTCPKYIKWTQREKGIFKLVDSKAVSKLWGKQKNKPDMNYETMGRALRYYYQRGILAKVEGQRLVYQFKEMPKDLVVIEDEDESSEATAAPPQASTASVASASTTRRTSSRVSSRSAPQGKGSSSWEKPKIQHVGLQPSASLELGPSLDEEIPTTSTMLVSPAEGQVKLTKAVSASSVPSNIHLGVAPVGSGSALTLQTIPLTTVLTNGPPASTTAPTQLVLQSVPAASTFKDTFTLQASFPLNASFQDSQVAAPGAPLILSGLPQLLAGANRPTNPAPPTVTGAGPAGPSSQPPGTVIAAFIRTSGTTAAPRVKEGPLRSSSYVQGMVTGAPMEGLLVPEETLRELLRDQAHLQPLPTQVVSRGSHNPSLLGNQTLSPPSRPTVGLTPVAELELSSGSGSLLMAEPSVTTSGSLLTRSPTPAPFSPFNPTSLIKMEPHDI
Method in brief: as §1

ELK4 = target: T9, ELK4 (Homo sapiens, UniProt P28324-2 1-405); conditions: protein: recombinant; tags: N-terminal GST; dsDNA, one strand shown
T9 sequence: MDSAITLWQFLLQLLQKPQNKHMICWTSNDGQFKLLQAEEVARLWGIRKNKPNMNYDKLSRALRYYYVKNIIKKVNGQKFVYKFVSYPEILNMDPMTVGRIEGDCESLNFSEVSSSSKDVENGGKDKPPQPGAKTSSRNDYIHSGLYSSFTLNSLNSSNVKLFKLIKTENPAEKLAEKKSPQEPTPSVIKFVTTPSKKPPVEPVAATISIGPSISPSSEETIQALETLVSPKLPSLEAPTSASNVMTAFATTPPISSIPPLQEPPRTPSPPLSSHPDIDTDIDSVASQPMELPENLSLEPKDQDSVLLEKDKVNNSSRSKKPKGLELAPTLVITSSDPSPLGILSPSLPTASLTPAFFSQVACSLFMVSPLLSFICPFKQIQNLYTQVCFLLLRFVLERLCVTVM
Method in brief: as §1

ETV2 = target: T10, ETV2 (Homo sapiens, UniProt O00321 1-342); conditions: protein: recombinant; tags: N-terminal GST; dsDNA, one strand shown
T10 sequence: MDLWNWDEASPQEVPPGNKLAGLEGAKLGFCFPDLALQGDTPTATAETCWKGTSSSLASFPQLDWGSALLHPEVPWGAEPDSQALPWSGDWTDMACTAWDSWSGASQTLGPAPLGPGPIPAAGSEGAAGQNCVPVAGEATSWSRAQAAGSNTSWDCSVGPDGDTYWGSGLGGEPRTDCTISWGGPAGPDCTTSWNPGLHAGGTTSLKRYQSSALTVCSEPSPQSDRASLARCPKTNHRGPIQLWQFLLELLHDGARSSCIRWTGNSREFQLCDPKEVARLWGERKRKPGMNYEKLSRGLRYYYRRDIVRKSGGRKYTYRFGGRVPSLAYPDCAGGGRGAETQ
Method in brief: as §1

ELF3 = target: T11, ELF3 (Homo sapiens, UniProt P78545 1-371); conditions: protein: recombinant; tags: N-terminal GST; dsDNA, one strand shown
T11 sequence: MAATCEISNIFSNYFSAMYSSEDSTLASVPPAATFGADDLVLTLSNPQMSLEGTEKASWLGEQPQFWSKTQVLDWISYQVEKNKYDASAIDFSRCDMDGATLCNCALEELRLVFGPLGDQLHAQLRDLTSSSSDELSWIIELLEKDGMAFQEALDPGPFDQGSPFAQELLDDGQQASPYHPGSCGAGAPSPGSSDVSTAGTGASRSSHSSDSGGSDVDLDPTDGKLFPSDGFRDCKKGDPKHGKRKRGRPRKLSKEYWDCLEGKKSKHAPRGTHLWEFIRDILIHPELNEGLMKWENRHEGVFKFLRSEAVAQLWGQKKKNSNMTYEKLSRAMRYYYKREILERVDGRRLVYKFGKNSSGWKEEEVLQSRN
Method in brief: as §1

CRX = CRX (Homo sapiens, UniProt O43186 1-299); conditions: protein: recombinant; tags: N-terminal GST; dsDNA, one strand shown
Sequence of CRX (O43186 whole entry): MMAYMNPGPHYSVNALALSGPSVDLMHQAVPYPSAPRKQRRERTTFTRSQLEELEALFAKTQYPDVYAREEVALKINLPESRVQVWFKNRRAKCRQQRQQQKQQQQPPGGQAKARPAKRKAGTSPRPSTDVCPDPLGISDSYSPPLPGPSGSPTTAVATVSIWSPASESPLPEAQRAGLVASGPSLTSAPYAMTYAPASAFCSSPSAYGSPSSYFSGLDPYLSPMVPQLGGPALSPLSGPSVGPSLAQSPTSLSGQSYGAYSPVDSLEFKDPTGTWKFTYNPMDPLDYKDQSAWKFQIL
Method in brief: as §1

ETV1 = ETV1 (Homo sapiens, UniProt P50549 1-477); conditions: protein: recombinant; tags: N-terminal GST; dsDNA, one strand shown
Sequence of ETV1 (P50549 whole entry): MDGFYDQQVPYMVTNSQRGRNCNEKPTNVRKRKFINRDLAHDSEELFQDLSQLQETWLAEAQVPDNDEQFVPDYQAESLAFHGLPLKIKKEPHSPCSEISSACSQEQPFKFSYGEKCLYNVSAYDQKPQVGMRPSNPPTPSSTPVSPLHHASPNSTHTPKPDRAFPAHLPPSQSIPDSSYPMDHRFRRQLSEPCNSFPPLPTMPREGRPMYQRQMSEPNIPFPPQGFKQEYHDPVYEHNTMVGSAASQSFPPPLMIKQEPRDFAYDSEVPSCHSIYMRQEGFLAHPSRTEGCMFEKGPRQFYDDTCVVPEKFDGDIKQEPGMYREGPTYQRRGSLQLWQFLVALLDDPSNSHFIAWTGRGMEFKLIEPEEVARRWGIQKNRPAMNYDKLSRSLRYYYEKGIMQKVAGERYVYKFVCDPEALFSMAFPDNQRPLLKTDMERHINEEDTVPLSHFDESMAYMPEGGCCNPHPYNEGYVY
Method in brief: as §1

Question: For CTTGGG, which binding signal (FLI1) is on record?
Answer: 1.24 fold enrichment (6-mer frequency, TF over GST control)

Question: And the binding signal (ELK1)?
Answer: 1.38 fold enrichment (6-mer frequency, TF over GST control)

Question: And the binding signal (GABPA)?
Answer: 1.36 fold enrichment (6-mer frequency, TF over GST control)

Question: And the binding signal (ERG)?
Answer: 1.29 fold enrichment (6-mer frequency, TF over GST control)

Question: And the binding signal (ELF1)?
Answer: 1.26 fold enrichment (6-mer frequency, TF over GST control)

Question: And the binding signal (EHF)?
Answer: 1.14 fold enrichment (6-mer frequency, TF over GST control)

Question: What about the binding signal (SPI1) of the same sequence?
Answer: 1.29 fold enrichment (6-mer frequency, TF over GST control)

Question: What about the binding signal (SPIB) of the same sequence?
Answer: 1.39 fold enrichment (6-mer frequency, TF over GST control)

Question: And the binding signal (ELK3)?
Answer: 1.47 fold enrichment (6-mer frequency, TF over GST control)

Question: And the binding signal (FEV)?
Answer: 1.23 fold enrichment (6-mer frequency, TF over GST control)

Question: And the binding signal (ETV5)?
Answer: 1.26 fold enrichment (6-mer frequency, TF over GST control)

Question: What about the binding signal (HSF1) of the same sequence?
Answer: 1.12 fold enrichment (6-mer frequency, TF over GST control)

Question: What about the binding signal (SPIC) of the same sequence?
Answer: 1.31 fold enrichment (6-mer frequency, TF over GST control)

Question: What about the binding signal (ELF4) of the same sequence?
Answer: 1.21 fold enrichment (6-mer frequency, TF over GST control)

Question: And the binding signal (ELK4)?
Answer: 1.32 fold enrichment (6-mer frequency, TF over GST control)

Question: What about the binding signal (ETV2) of the same sequence?
Answer: 1.15 fold enrichment (6-mer frequency, TF over GST control)

Question: And the binding signal (ELF3)?
Answer: 1.23 fold enrichment (6-mer frequency, TF over GST control)

Question: And the binding signal (CRX)?
Answer: 1.13 fold enrichment (6-mer frequency, TF over GST control)

Question: And the binding signal (ETV1)?
Answer: 1.38 fold enrichment (6-mer frequency, TF over GST control)
